In PubChem BioAssay (EPA / NIEHS):
Records with an inconclusive call do not appear. The source made the active and inactive calls. Rule for the calls, unless noted: active = hit-call score of the fitted dose curve at least 0.9, where 1 is the maximum; inactive = score below 0.9.

What was measured:
[1] = target: Retinoic acid receptor RXR-alpha (Homo sapiens) (UniProt P19793); experiment: ATG_RXRa_TRANS: Attagene TRANS-FACTORIAL HepG2 Assay for human Retinoid X Receptor alpha (RXRa) (AID 2283012; active = hit-call score of the fitted dose curve at least 0.9, where 1 is the maximum)
How it was run: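 Transient transfection of human HepG2 with multiple GAL4-UAS reporter constructs; 24 h compound exposure; total RNA isolated, reverse-transcribed, PCR-amplified, 6-FAM labelled, HpaI-cut, resolved by capillary electrophoresis. Positive-direction fit versus DMSO.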

[2] = target: human Retinoid X Receptor beta (RXRb), RXRB (gene 6257) (UniProt P28702); experiment: ATG_RXRb_TRANS: Attagene TRANS-FACTORIAL HepG2 Assay for human Retinoid X Receptor beta (RXRb) (AID 2283013; active = hit-call score of the fitted dose curve at least 0.9, where 1 is the maximum)
How it was run: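 Transfect HepG2 with GAL4-UAS multi-reporter constructs (chimeric NR-Gal4, TRANS format); dose compound 24 h; isolate RNA, RT-PCR, FAM primer extension, HpaI digest; quantify by capillary electrophoresis; positive direction vs DMSO.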

[3] = target: human Thyroid Receptor alpha (THRa1), THRA (gene 7067) (UniProt P10827); experiment: ATG_THRa1_TRANS: Attagene TRANS-FACTORIAL HepG2 Assay for human Thyroid Receptor alpha (THRa1) (AID 2283014; active = hit-call score of the fitted dose curve at least 0.9, where 1 is the maximum)
How it was run: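 HepG2 cells transiently transfected with multiplexed GAL4-UAS reporter units for exogenous chimeric THRa1-Gal4; reporter mRNA measured 24 h after dosing by RT-PCR, 6-FAM labelling, HpaI digestion and capillary electrophoresis. Gain-of-signal fitted versus DMSO baseline.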

[4] = read-out: E-selectin (Homo sapiens) (UniProt P16581); experiment: BSK_3C_Eselectin: BioMAP Diversity Plus: 3C Assay for Eselectin Biomarker Activity (AID 2283015); conditions: primary human endothelial cells (HUVEC); actives raise or lower the signal;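 note: cell surface E-selectin protein quantified by ELISA 24 h after dosing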
How it was run: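 Primary human umbilical vein endothelial cells (3C system) were dosed with chemical and cell-surface E-selectin measured by ELISA 24 h later. Bidirectional curve fitting used DMSO as negative control and baseline.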

[5] = read-out: Interleukin-1 alpha (IL1a), IL1A (gene 3552); experiment: BSK_BE3C_IL1a: BioMAP Diversity Plus: BE3C Assay for Interleukin-1 alpha (IL1a) Biomarker Activity (AID 2283016); conditions: primary human bronchial epithelial cells; actives raise or lower the signal
How it was run: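 BE3C primary human bronchial epithelium; cpd 24 h; IL-1a by ELISA; bidirectional fit vs DMSO; parallel SRB (0.1% SRB, 10% TCA fix, 560 nm) for cytotoxicity.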

[6] = read-out: Monocyte Chemoattractant Protein-1 (MCP1), CCL2 (gene 6347); experiment: BSK_3C_MCP1: BioMAP Diversity Plus: 3C Assay for Monocyte Chemoattractant Protein-1 (MCP1) Biomarker Activity (AID 2283017); conditions: primary human endothelial cells (HUVEC); actives raise or lower the signal
How it was run: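 Primary human umbilical vein endothelial cells (3C system) were exposed to test chemical for 24 h, after which MCP-1 was quantified by ELISA. Activity was fitted bidirectionally against DMSO as negative control and baseline.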

[7] = read-out: Monocyte Chemoattractant Protein-1 (MCP1), CCL2 (gene 6347); experiment: BSK_4H_MCP1: BioMAP Diversity Plus: 4H Assay for Monocyte Chemoattractant Protein-1 (MCP1) Biomarker Activity (AID 2283018); conditions: primary human endothelial cells (HUVEC); actives raise or lower the signal
How it was run: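 ELISA read-out of MCP-1 from human vascular endothelial primary cells taken at 24 hours after compound exposure. Activity was fitted in both directions relative to DMSO, which served as negative control.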

[8] = read-out: Human Leukocyte Antigen - DR isotype (HLADR), HLA-DRA (gene 3122); experiment: BSK_3C_HLADR: BioMAP Diversity Plus: 3C Assay for Human Leukocyte Antigen - DR isotype (HLADR) Biomarker Activity (AID 2283019); conditions: primary human endothelial cells (HUVEC); actives raise or lower the signal;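 note: ELISA of cell-surface HLA-DR on HUVEC 24 h after dosing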
How it was run: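 Primary human umbilical vein endothelial cells (3C system) were dosed with compound and cell-surface HLA-DR was quantified by ELISA at 24 h. Activity was fitted bidirectionally against DMSO as negative control and baseline.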

[9] = read-out: Interleukin-8 (IL8), CXCL8 (gene 3576); experiment: BSK_3C_IL8: BioMAP Diversity Plus: 3C Assay for Interleukin-8 (IL8) Biomarker Activity (AID 2283020); conditions: primary human endothelial cells (HUVEC); actives raise or lower the signal
How it was run: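 ELISA read-out of IL-8 from human umbilical vein endothelium, measured 24 h after chemical dosing. Activity is expressed relative to DMSO negative control, with both increases and decreases fitted.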

[10] = read-out: Monokine induced gamma interferon (MIG), CXCL9 (gene 4283); experiment: BSK_3C_MIG: BioMAP Diversity Plus: 3C Assay for Monokine induced gamma interferon (MIG) Biomarker Activity (AID 2283021); conditions: primary human endothelial cells (HUVEC); actives raise or lower the signal
How it was run: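 Read-out is ELISA detection of MIG on human umbilical vein endothelial cells, taken 24 h after dosing. Gain or loss of signal was scored relative to DMSO controls using bidirectional curve fitting.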

[11] = target: human Vitamin D Receptor (VDR), VDR (gene 7421) (UniProt P11473); experiment: ATG_VDR_TRANS: Attagene TRANS-FACTORIAL HepG2 Assay for human Vitamin D Receptor (VDR) (AID 2283022; active = hit-call score of the fitted dose curve at least 0.9, where 1 is the maximum)
How it was run: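 HepG2 cells were transiently transfected with multiple GAL4-UAS reporter units, so signal reflects exogenous chimeric receptor-Gal4 activity. After 24 h compound exposure, reporter mRNA was measured by RT-PCR, fluorescent labelling and capillary electrophoresis, fitted for gain of signal versus DMSO.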

[12] = BSK_3C_SRB: Viability Assessment in the BioMAP Diversity Plus: 3C Assay (AID 2283023); conditions: primary human endothelial cells (HUVEC);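 note: fitted both ways against DMSO so a hit may be signal rise or drop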
How it was run: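 Primary human umbilical vein endothelial cells in the 3C system were read 24 h after compound dosing. Total protein was stained with 0.1% sulforhodamine B after 10% TCA fixation and read at 560 nm, with bidirectional fitting against DMSO as baseline.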

[13] = read-out: Matrix Metallopeptidase 1 (MMP1), MMP1 (gene 4312); experiment: BSK_BE3C_MMP1: BioMAP Diversity Plus: BE3C Assay for Matrix Metallopeptidase 1 (MMP1) Biomarker Activity (AID 2283024); conditions: primary human bronchial epithelial cells; actives raise or lower the signal
How it was run: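 Human bronchial epithelial cells (BE3C system) exposed to compound for 24 h; MMP1 then quantified by ELISA. Activity was fitted in both directions relative to DMSO.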

[14] = BSK_3C_Vis: BioMAP Diversity Plus: 3C Assay for Morphology Visualization (AID 2283025); conditions: primary human endothelial cells (HUVEC);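 note: fitted both ways so gain or loss versus DMSO counts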;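 for AC50: light microscopy image of cell morphology used as background control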
How it was run: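 Chemicals were added to primary human umbilical vein endothelium, cells were incubated 24 h, and morphology was then visualized by light microscopy. Gain or loss of signal was fitted bidirectionally relative to DMSO.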

[15] = read-out: Pselectin, SELP (gene 6403); experiment: BSK_4H_Pselectin: BioMAP Diversity Plus: 4H Assay for Pselectin Biomarker Activity (AID 2283026); conditions: primary human endothelial cells (HUVEC); actives raise or lower the signal
How it was run: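 ELISA read-out of P-selectin on human umbilical vein endothelium after 24 h of dosing. Values derive from bidirectional fitting relative to DMSO. Parallel SRB protein staining flagged overt cytotoxicity.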

[16] = BSK_4H_SRB: Viability Assessment in the BioMAP Diversity Plus: 4H Assay (AID 2283027); conditions: primary human endothelial cells (HUVEC);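 note: cells exposed to compound for 24 h before staining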;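 for AC50: curves fitted both ways versus DMSO so AC50 may be loss or gain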
How it was run: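 Human umbilical vein endothelial cells, 24 h after chemical dosing; total protein measured by 0.1% sulforhodamine B staining after 10% TCA fixation, read at 560 nm. Bidirectional fitting against DMSO.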

[17] = BSK_BE3C_SRB: Viability Assessment in the BioMAP Diversity Plus: BE3C Assay (AID 2283028); conditions: primary human bronchial epithelial cells
How it was run: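 Human primary bronchial epithelial cells were exposed to test chemicals for 24 h. Total protein in parallel cultures was then measured by staining with 0.1% sulforhodamine B after 10% TCA fixation, with absorbance read at 560 nm. Activity was fitted bidirectionally against DMSO.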

[18] = read-out: Thrombomodulin, THBD (gene 7056); experiment: BSK_3C_Thrombomodulin: BioMAP Diversity Plus: 3C Assay for Thrombomodulin Biomarker Activity (AID 2283029); conditions: primary human endothelial cells (HUVEC); actives raise or lower the signal
How it was run: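 Read-out is ELISA of thrombomodulin on human umbilical vein endothelium 24 h after chemical dosing. Gain or loss of signal is scored relative to DMSO. Overt cytotoxicity is checked in parallel cultures by sulforhodamine B staining.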

[19] = read-out: Vascular endothelial growth factor receptor 2 (Homo sapiens) (UniProt P35968); experiment: BSK_4H_VEGFRII: BioMAP Diversity Plus: 4H Assay for Vascular endothelial growth factor receptor 2 (VEGFR2) Biomarker Activity (AID 2283031); conditions: primary human endothelial cells (HUVEC); actives raise or lower the signal
How it was run: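 Primary human umbilical vein endothelial cells in the BioMAP 4H system were dosed with test chemical, and 24 h later VEGFRII was measured by ELISA. Activity was fitted bidirectionally against DMSO as negative control and baseline.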

[20] = read-out: Urokinase-type plasminogen activator receptor (uPAR), PLAUR (gene 5329); experiment: BSK_4H_uPAR: BioMAP Diversity Plus: 4H Assay for Urokinase-type plasminogen activator receptor (uPAR) Biomarker Activity (AID 2283030); conditions: primary human endothelial cells (HUVEC); actives raise or lower the signal
How it was run: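 Primary human umbilical vein endothelial cells were exposed to chemical for 24 h before cell-surface uPAR was quantified by ELISA. Activity was fitted bidirectionally against the DMSO negative control baseline.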

Measured: AC50

Chain of human Thyroid Receptor alpha (THRa1), THRA (gene 7067) (P10827 whole entry, looked up, the tested form may be a part): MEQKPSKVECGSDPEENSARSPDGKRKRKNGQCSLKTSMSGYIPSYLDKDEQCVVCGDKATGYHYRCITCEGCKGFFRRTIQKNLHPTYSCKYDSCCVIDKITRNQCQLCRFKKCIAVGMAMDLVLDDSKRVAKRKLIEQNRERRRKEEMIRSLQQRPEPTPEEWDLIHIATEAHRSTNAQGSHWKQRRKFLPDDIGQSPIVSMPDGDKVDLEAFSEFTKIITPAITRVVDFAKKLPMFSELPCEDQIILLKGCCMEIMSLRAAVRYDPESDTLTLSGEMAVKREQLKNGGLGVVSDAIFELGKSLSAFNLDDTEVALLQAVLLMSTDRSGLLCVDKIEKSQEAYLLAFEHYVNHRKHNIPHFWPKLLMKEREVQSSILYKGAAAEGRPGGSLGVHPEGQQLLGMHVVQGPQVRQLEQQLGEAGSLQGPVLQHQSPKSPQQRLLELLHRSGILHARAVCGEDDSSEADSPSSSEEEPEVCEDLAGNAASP
Chain of human Vitamin D Receptor (VDR), VDR (gene 7421) (P11473 whole entry, looked up, the tested form may be a part): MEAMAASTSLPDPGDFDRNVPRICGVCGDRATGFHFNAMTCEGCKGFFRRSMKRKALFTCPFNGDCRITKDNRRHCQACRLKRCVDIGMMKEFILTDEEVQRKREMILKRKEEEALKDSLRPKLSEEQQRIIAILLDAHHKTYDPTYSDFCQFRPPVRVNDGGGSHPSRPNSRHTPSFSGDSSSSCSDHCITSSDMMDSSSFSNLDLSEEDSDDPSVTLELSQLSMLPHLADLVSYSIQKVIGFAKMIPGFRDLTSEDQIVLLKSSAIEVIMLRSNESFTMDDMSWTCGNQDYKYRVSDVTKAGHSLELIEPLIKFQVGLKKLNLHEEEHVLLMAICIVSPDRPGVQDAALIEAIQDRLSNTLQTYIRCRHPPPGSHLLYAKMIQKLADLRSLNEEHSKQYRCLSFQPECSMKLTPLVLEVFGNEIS
Chain of human Retinoid X Receptor beta (RXRb), RXRB (gene 6257) (P28702 whole entry, looked up, the tested form may be a part): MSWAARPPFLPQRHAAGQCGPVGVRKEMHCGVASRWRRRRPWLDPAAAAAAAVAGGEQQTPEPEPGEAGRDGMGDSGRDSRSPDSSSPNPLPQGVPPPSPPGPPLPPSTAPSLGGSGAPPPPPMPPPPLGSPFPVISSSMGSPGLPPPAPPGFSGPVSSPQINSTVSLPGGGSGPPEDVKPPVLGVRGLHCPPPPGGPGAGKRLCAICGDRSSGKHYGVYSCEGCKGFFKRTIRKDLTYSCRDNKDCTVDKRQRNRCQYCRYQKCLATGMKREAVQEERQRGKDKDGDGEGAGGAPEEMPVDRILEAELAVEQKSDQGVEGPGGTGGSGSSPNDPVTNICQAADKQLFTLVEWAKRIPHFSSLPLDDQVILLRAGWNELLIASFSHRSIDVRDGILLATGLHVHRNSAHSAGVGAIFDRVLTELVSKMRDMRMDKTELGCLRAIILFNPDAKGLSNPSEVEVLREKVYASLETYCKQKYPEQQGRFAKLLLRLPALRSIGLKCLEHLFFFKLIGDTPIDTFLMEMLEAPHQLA
Chain of E-selectin (Homo sapiens) (P16581 whole entry, looked up): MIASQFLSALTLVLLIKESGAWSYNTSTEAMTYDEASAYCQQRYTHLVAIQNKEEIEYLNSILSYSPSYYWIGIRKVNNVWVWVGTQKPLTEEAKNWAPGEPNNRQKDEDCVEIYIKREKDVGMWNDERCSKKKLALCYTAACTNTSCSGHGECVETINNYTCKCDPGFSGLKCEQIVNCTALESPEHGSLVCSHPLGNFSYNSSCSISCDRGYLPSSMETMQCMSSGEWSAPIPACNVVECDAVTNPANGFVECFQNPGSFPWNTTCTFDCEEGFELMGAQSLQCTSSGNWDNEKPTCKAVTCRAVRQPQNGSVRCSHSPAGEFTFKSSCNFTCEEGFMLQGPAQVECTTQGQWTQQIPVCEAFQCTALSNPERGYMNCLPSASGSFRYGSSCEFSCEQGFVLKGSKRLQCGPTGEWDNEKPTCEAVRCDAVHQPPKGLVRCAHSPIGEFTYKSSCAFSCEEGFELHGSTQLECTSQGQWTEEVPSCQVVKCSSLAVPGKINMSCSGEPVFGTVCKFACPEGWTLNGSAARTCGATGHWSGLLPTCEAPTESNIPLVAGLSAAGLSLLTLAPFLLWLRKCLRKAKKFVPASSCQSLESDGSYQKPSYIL
Chain of Retinoic acid receptor RXR-alpha (Homo sapiens) (P19793 whole entry, looked up, the tested form may be a part): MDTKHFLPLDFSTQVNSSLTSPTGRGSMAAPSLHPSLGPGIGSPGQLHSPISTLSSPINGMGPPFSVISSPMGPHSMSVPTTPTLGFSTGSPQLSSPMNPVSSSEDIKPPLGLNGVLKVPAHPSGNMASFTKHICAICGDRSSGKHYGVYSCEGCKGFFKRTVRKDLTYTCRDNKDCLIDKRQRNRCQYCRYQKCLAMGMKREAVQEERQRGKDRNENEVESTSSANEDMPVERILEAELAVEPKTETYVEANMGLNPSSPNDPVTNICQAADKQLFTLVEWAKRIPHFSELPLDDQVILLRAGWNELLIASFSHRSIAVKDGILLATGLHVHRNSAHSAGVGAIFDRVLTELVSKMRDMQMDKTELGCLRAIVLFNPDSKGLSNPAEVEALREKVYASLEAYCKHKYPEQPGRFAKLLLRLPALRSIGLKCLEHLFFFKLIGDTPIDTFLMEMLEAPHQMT

O=C1CCCCC1
active: [3] 48.4 µM
not listed: [20]
inactive: all other assays above

CC(=O)CC(c1ccccc1)c1c(O)c2ccccc2oc1=O (configuration not stated)
not listed: [2] | [3] | [10] | [20]
inactive: all other assays above

O=C1c2c(O)cccc2Cc2cccc(O)c21
active: [12] 20 µM | [13] 4.63 µM | [14] 39 µM | [16] 20 µM
not listed: [1] | [11]
inactive: all other assays above

C/C=C/C=C/C(=O)O
active: [2] 41.5 µM
not listed: [1] | [11] | [19]
inactive: all other assays above

CSc1ccc(Oc2ccc(S(N)(=O)=O)cc2CN(C)C)cc1C
active: [14] 39 µM
not listed: [2] | [3] | [10] | [20]
inactive: all other assays above

CCCCC(CC)COC(=O)CCCCCCCC(=O)OCC(CC)CCCC (configuration not stated)
not listed: [3] | [10] | [11] | [20]
inactive: all other assays above

NC(=Nc1ccccc1)Nc1ccccc1
not listed: [3] | [10] | [11] | [15] | [20]
inactive: all other assays above

CCOCCOCCO
not listed: [2] | [3] | [10] | [11] | [20]
inactive: all other assays above
